Screening data from PubChem BioAssay.
This is a sample that favours compounds with a hit; in the whole collection about 4.5% have one here.
DAX1 inh-1: inhibitors of DAX1 repression of SF-1 activated StAR promoter; inhibition, % at 6.8 µM; HEK293T StAR-luciferase reporter, SF-1/DAX-1 repression relief; actives 1.1% (n = 370,000);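 active = inhibition above the mean over all tested compounds plus 3 SD, cut at about 3.6% in these data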;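 note: 0% = DAX-1 cells with DMSO and 100% = cells lacking DAX-1 with DMSO; higher inhibition means more luminescence from relief of DAX-1 repression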
DAX1 inh-2: NR0B1 (DAX1) inhibition. P51843. HEK293 Gal4-DAX1 luciferase reporter, luminescence. inhibition, % at 6.75 µM. actives 0.99% (n = 340,000);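 active = inhibition above the mean over all tested compounds plus 3 SD, cut at about 4.2% in these data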;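 note: 0% = DAX1-transfected cells with DMSO and 100% = empty-vector control cells with DMSO; inhibition shows as a rise in luminescence from relieved DAX1 repression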
GAA850 FXN act: activators of GAA850 frataxin (FXN) promoter. activation, % at 6 µM. HEK293 lucGAA850 FXN promoter luciferase reporter, 24 h; percent of 10 µM SAHA response. actives 0.56% (n = 360,000);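 active = activation above the average of all compounds screened plus 3 SD, cutoff fixed separately per campaign, cut at about 7.5% in these data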;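 note: 0% = DMSO wells and 100% = 10 µM SAHA wells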
ssDAF12 agonist: S. stercoralis DAF-12 activation, primary screen; actives 1% (n = 370,000); activation, % at 6.8 µM; HEK293 ssDAF-12/GRIP1 lit1-tk-luc reporter, luminescence; % of 3 µM dafachronic acid response;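 active = activation above the mean over all tested compounds plus 3 SD, cut at about 0.9% in these data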;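 note: 0% = DMSO-only wells and 100% = 3 µM delta7-dafachronic acid wells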
hgDAF12 agonist: hgDAF-12 agonism, primary luciferase screen; HEK293 GAL4-hgDAF12 UAS-luciferase reporter, agonist luminescence; normalized to butyrate control; activation, % at 6.8 µM; actives 1.8% (n = 370,000);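 active = activation above a cutoff set at the mean of all screened compounds plus 3 SD, cut at about 10% in these data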;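 note: 0% = DMSO wells and 100% = sodium butyrate wells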
hcDAF12 agonist: activators of H. contortus DAF-12 nuclear receptor; AID 652067; HEK293 hcDAF-12 lit1-tk-luc reporter, luminescence; 0% DMSO, 100% Δ7-dafachronic acid; actives 1.4% (n = 370,000); activation, % at 6.8 µM;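 active = activation above the mean of all tested compounds plus 3 SD, cut at about 5.5% in these data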;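 note: 100% = response to 3 µM Δ7-dafachronic acid high control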
DAX1 conf: NR0B1 (human) inhibition, confirmation | shares compounds with DAX1 inh-1 | inhibition, % at 6.8 µM | HEK293T StAR-promoter luciferase reporter, SF-1/DAX-1 repression | actives 87% (n = 2,400) | AID 652134;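 active = inhibition above the average of every tested compound plus 3 SD, cut at about 3.8% in these data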;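 note: 0% = DAX-1 cells with DMSO and 100% = no DAX-1 control cells with DMSO; active compounds raise luminescence by relieving repression of the StAR reporter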
Target sequence (P51843 whole entry, looked up): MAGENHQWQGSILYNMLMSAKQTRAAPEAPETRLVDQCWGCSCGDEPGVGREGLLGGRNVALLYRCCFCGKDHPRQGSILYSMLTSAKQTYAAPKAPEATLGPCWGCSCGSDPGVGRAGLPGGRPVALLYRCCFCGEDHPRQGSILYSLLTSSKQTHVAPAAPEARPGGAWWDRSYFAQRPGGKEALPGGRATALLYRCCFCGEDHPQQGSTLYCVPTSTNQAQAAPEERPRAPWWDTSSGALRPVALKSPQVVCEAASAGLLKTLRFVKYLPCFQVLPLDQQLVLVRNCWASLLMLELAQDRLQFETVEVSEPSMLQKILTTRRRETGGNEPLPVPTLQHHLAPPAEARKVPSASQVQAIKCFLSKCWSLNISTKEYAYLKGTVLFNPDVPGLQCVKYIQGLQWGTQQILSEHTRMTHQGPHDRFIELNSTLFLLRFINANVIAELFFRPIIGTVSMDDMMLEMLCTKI
SF1 AF2mut Luc: counter-screen for DAX1 inhibitors: nonselective inhibitors with SF-1 AF2 mutant | shares compounds with DAX1 inh-1 | HEK293 StAR-luciferase, luminescence | inhibition, % at 6.8 µM | actives 78% (n = 2,400);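 active = inhibition above the mean of all tested compounds plus 3 SD, cut at about 3% in these data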;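 note: 0% = DAX-1 transfected cells with DMSO and 100% = cells without DAX-1 with DMSO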
LXRb hcDAF ctr: counter-screen for hcDAF-12 agonists: agonists of human LXR-beta; shares compounds with hcDAF12 agonist; HEK293 Gal4-LXR tk-luc reporter, luminescence, 24 h; normalized: DMSO 0%, positive control 100%; activation, % at 6.8 µM; 3,400 tested, under 10 active;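 active = mean percent activation of the reporter above a cutoff set as the average over tested compounds plus their standard deviation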
hcDAF12 conf: hcDAF-12 agonism, confirmation assay. shares compounds with hcDAF12 agonist. HEK293 hcDAF-12 lit1-tk-luc reporter, luminescence; % of Δ7-dafachronic acid response. activation, % at 6.8 µM. actives 61% (n = 3,400). AID 743032;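 active = mean activation across triplicate tests above the threshold derived from the earlier primary screen, cut at about 5.5% in these data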;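 note: 0% = DMSO only wells and 100% = 3 µM Δ7-dafachronic acid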
* marks the source's active call; other numbers are inactive results; . = no result shown.

SMILES	DAX1 inh-1	DAX1 inh-2	GAA850 FXN act	ssDAF12 agonist	hgDAF12 agonist	hcDAF12 agonist	DAX1 conf	SF1 AF2mut Luc	LXRb hcDAF ctr	hcDAF12 conf
O=c1[nH]c(=O)n([C@H]2C[C@H](O)[C@@H](CO)O2)cc1Br	13*	1	3	-1	38*	8.8*	14*	5.5*	0	12*
CC1=NN(c2ccc(Br)cc2)C(=O)/C1=C/c1cccs1	0	1	-3	0	0	5	.	.	.	.
CN1/C(=C\C(=O)c2cccs2)Sc2ccccc21	4.6*	2	-1	2.9*	17*	21*	10*	7.0*	2	21*
CC(=O)Nc1ccc(NC(=O)/C=C/c2ccc3c(c2)OCO3)cc1	0	1	2	-1	6	-1	.	.	.	.
O=C(/C=C/Nc1ccccc1F)c1cccs1	5.7*	0	3	3.9*	29*	26*	15*	7.8*	2	22*
CN(C)c1nnnn1-c1ccc(OC(F)(F)F)cc1	0	0	-1	-1	-1	-2	.	.	.	.
CCCCCCN1CCS(=O)(=O)N(Cc2ccc(Cl)cc2)C(C(=O)OC)C1 (stereo not given)	0	.	.	-1	-2	0	.	.	.	.
CCCNC(=O)c1cc2c(c(-c3cccc(-c4ccccc4F)c3)n1)[C@@H](CCO)N(C(=O)CC1CC1)C2	-2	.	.	-2	-2	-3	.	.	.	.
COc1ccc(Nc2nc(N)c([N+](=O)[O-])c(NCCO)n2)cc1	0	.	3	-1	-2	1	.	.	.	.
Fc1ccccc1/C=C/c1ccc2ccccc2n1	5.8*	-4	-3	2.2*	15*	20*	14*	3.5*	1	13*
Cc1ccc2nc(CSc3nc(C)ccc3C#N)[nH]c2c1	6.0*	0	1	1.4*	18*	19*	16*	6.2*	2	26*
N#C/C(=C\c1ccc[nH]1)C(=O)Nc1ccccc1F	7.4*	1	5	4.3*	12*	12*	9.5*	7.0*	1	8.6*
O=C(/C=C/Nc1ccc(F)cc1F)c1cccs1	6.1*	-3	-2	2.4*	21*	12*	8.3*	2	1	15*
COc1ccc(-c2cn3ccc4ccccc4c3n2)cc1	7.1*	2	6	5.2*	18*	23*	19*	9.6*	2	23*
Cc1ccc(NC(=O)CNC(=O)c2sc3ccccc3c2Cl)nc1	4.6*	3	0	0	6	7.0*	4.8*	3.4*	0	3
Cc1ccc(S(=O)(=O)CC(=O)N2CCN(c3ccc(F)cc3)CC2)cc1	-1	1	0	-1	-3	-4	.	.	.	.
COc1ccccc1NC(CC(=O)c1ccccc1)C(=O)OCC(=O)c1ccc(C)c(C)c1 (stereo not given)	7.8*	3	6	3.3*	22*	17*	21*	8.1*	1	12*
CC(C)(C)NC(=O)NC(=O)COc1ccc(Br)cc1Br	7.5*	2	4	0	17*	6.6*	18*	6.0*	2	9.5*
O=C1N2Cc3ccccc3C2CS(=O)(=O)N1CCc1ccccc1 (stereo not given)	1	.	.	-2	4	-1	.	.	.	.
O=C(Nc1cccc(F)c1)O[C@@H]1CC[C@@]23CCCN2C(=O)CCC[C@H]3C1	.	.	.	-2	0	-1	.	.	.	.
COC(=O)c1ccc2nc(-c3ccc4c(c3)OCO4)cn2c1	10*	-3	-4	1.7*	17*	7.1*	8.9*	0	1	6.4*
N/C(=N\OC(=O)c1cccc(Br)c1)c1ccccn1	8.9*	-3	-2	1.4*	3	17*	17*	11*	1	12*
C=CCN(c1ccccc1)S(=O)(=O)c1cccc(C(=O)N2CC(C)CC(C)C2)c1 (stereo not given)	-5	-2	-5	-2	-3	-6	.	.	.	.
COc1ccc(/C=N/Nc2nc3ccccc3s2)cc1O	8.6*	-3	6	3.2*	20*	18*	21*	8.1*	2	19*
COc1ccccc1C(C)NC(=O)Cc1ccc(S(=O)(=O)N2CCOCC2)s1 (stereo not given)	1	3	1	-1	-1	0	.	.	.	.
SMILES	DAX1 inh-1	DAX1 inh-2	GAA850 FXN act	ssDAF12 agonist	hgDAF12 agonist	hcDAF12 agonist	DAX1 conf	SF1 AF2mut Luc	LXRb hcDAF ctr	hcDAF12 conf
COc1ccc(NC(=O)c2onc(C)c2Cl)cc1OC	2	0	-1	-2	0	-1	.	.	.	.
Cc1ccc(NC(=O)Nc2ccc3c(c2)OCO3)cc1F	7.5*	0	1	0	11*	8.0*	12*	9.6*	1	4
O=C(/C=C/Nc1ccc(Br)cc1F)c1ccco1	6.0*	-2	-4	1.5*	23*	14*	7.7*	0	1	9.9*
CCn1c(SCC(=O)N2CCC(C)CC2)nc2c([nH]c3ccccc32)c1=O	0	-1	2	0	7	4	.	.	.	.
CC(C)c1cc(C(=O)Nc2ccc3c(c2)OCO3)no1	6.4*	2	2	2.0*	8	12*	16*	7.1*	1	7.9*
O=C(CC1C(=O)NCCN1Cc1ccccc1)NCCC1=CCCCC1 (stereo not given)	0	2	-1	0	-2	1	.	.	.	.
CCc1ccc(-c2c(C)sc(NC(C)=O)c2C(N)=O)cc1	-1	1	2	-2	-5	-4	.	.	.	.
COc1ccccc1OCC(=O)N/N=C1\CCCCc2ccccc21	0	-3	-1	-2	1	-2	.	.	.	.
O=C(O)c1ccc(N2C(=O)c3ccccc3C2=O)cc1[N+](=O)[O-]	-1	1	1	0	-2	0	.	.	.	.
O=C(NCc1cccs1)C1CC(=O)N(c2ccc(Cl)cc2)C1 (stereo not given)	0	-1	0	0	0	1	.	.	.	.
Cc1ccc(CSc2nc3ccncc3[nH]2)cc1	13*	-4	2	1.4*	18*	11*	16*	9.6*	2	10*
COc1cccc(C(=O)Nc2cccc3ccccc23)c1OC	0	-1	1	-1	1	-1	.	.	.	.
